# The whole screen tested about 5,500 compounds, of which about 2,000 (36%) were called active. Inconclusive results (about 18%) are left out. The list shows a part of the results. Unmarked numbers belong to inactive results. No stated cut-off is given here; in the data, active means normalized growth mostly below about 0.91 (no sharp cut-off); inconclusive means no clear call, values can overlap the other calls; inactive means mostly above about 0.92.
# Assay: chemical genetic growth profiling, strain panel (AID 1159580);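 further: tested at 20 µM; growth read once vehicle control cultures reached saturation at 30 °C; 1 = growth at the plate median or of vehicle wells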
# Conditions: growth OD
smiles,measurement,setting,value
CCCCCCOc1ccccc1C(N)=O,normalized growth,"S. cerevisiae deletion strains, locus YJR043C, strain POL32, stronger effect = lower value",0.529 (active)
same,normalized growth,"S. cerevisiae deletion strains, locus YJR066W, strain TOR1, stronger effect = lower value",0.815 (active)
same,normalized growth,"S. cerevisiae deletion strains, locus YKL009W, strain mrt4, stronger effect = lower value",0.768 (active)
same,normalized growth,"S. cerevisiae deletion strains, locus YKL068W, stronger effect = lower value",0.851 (active)
same,normalized growth,"S. cerevisiae deletion strains, locus YKL085W, strain MDH1 (second series), stronger effect = lower value",0.826 (active)
same,normalized growth,"S. cerevisiae deletion strains, locus YKL085W, strain MDH1, stronger effect = lower value",0.826 (active)
same,normalized growth,"S. cerevisiae deletion strains, locus YKL160W, strain elf1, stronger effect = lower value",0.883 (active)
same,normalized growth,"S. cerevisiae deletion strains, locus YKL190W, strain CNB1, stronger effect = lower value",0.281 (active)
same,normalized growth,"S. cerevisiae deletion strains, locus YKR001C, strain vps1, stronger effect = lower value",0.678 (active)
same,normalized growth,"S. cerevisiae deletion strains, locus YKR026C, strain gcn3, stronger effect = lower value",0.948
same,normalized growth,"S. cerevisiae deletion strains, locus YKR091W, strain srl3, stronger effect = lower value",0.953
same,normalized growth,"S. cerevisiae deletion strains, locus YLL001W, strain dnm1, stronger effect = lower value",0.887 (active)
same,normalized growth,"S. cerevisiae deletion strains, locus YLL026W, stronger effect = lower value",0.877 (active)
same,normalized growth,"S. cerevisiae deletion strains, locus YLL041C, strain sdh2, stronger effect = lower value",0.94
same,normalized growth,"S. cerevisiae deletion strains, locus YLR027C, strain aat2, stronger effect = lower value",0.898 (active)
same,normalized growth,"S. cerevisiae deletion strains, locus YLR039C, strain RIC1, stronger effect = lower value",1.04
same,normalized growth,"S. cerevisiae deletion strains, locus YLR058C, strain SHM2, stronger effect = lower value",0.641 (active)
same,normalized growth,"S. cerevisiae deletion strains, locus YLR102C, strain apc9, stronger effect = lower value",0.667 (active)
same,normalized growth,"S. cerevisiae deletion strains, locus YLR113W, strain HOG1, stronger effect = lower value",0.85 (active)
same,normalized growth,"S. cerevisiae deletion strains, locus YLR221C, strain rsa3, stronger effect = lower value",0.845 (active)
same,normalized growth,"S. cerevisiae deletion strains, locus YLR258W, strain gsy2, stronger effect = lower value",0.862 (active)
same,normalized growth,"S. cerevisiae deletion strains, locus YLR262C, strain YPT6 (second series), stronger effect = lower value",1.11
same,normalized growth,"S. cerevisiae deletion strains, locus YLR262C, strain YPT6, stronger effect = lower value",0.921
same,normalized growth,"S. cerevisiae deletion strains, locus YLR268W, strain sec22, stronger effect = lower value",0.308 (active)
same,normalized growth,"S. cerevisiae deletion strains, locus YLR320W, strain mms22, stronger effect = lower value",0.59 (active)
same,normalized growth,"S. cerevisiae deletion strains, locus YLR330W, strain CHS5, stronger effect = lower value",0.355 (active)
same,normalized growth,"S. cerevisiae deletion strains, locus YLR342W, strain FKS1 (second series), stronger effect = lower value",0.366 (active)
same,normalized growth,"S. cerevisiae deletion strains, locus YLR342W, strain FKS1, stronger effect = lower value",0.859 (active)
same,normalized growth,"S. cerevisiae deletion strains, locus YLR357W, strain rsc2, stronger effect = lower value",1.07
same,normalized growth,"S. cerevisiae deletion strains, locus YLR370C, strain arc18, stronger effect = lower value",0.932
same,normalized growth,"S. cerevisiae deletion strains, locus YLR371W, strain rom2, stronger effect = lower value",0.566 (active)
same,normalized growth,"S. cerevisiae deletion strains, locus YLR384C, strain iki3, stronger effect = lower value",0.959
same,normalized growth,"S. cerevisiae deletion strains, locus YLR418C, strain cdc73, stronger effect = lower value",0.207 (active)
same,normalized growth,"S. cerevisiae deletion strains, locus YML016C, strain PPZ1, stronger effect = lower value",0.822 (active)
same,normalized growth,"S. cerevisiae deletion strains, locus YML032C, strain rad52, stronger effect = lower value",0.526 (active)
same,normalized growth,"S. cerevisiae deletion strains, locus YML120C, strain ndi1, stronger effect = lower value",0.857 (active)
same,normalized growth,"S. cerevisiae deletion strains, locus YML124C, strain tub3, stronger effect = lower value",0.725 (active)
same,normalized growth,"S. cerevisiae deletion strains, locus YMR058W, strain fet3, stronger effect = lower value",0.807 (active)
same,normalized growth,"S. cerevisiae deletion strains, locus YMR078C, strain ctf18, stronger effect = lower value",0.361 (active)
same,normalized growth,"S. cerevisiae deletion strains, locus YMR125W, strain sto1, stronger effect = lower value",0.785 (active)
same,normalized growth,"S. cerevisiae deletion strains, locus YMR129W, stronger effect = lower value",0.945
same,normalized growth,"S. cerevisiae deletion strains, locus YMR205C, strain PFK2, stronger effect = lower value",0.835 (active)
same,normalized growth,"S. cerevisiae deletion strains, locus YMR223W, strain ubp8, stronger effect = lower value",0.55 (active)
same,normalized growth,"S. cerevisiae deletion strains, locus YMR231W, strain pep5, stronger effect = lower value",0.979
same,normalized growth,"S. cerevisiae deletion strains, locus YMR307W, strain GAS1, stronger effect = lower value",0.457 (active)
same,normalized growth,"S. cerevisiae deletion strains, locus YNL067W, strain RPL9B, stronger effect = lower value",0.599 (active)
same,normalized growth,"S. cerevisiae deletion strains, locus YNL071W, strain lat1, stronger effect = lower value",0.57 (active)
same,normalized growth,"S. cerevisiae deletion strains, locus YNL153C, strain GIM3, stronger effect = lower value",0.502 (active)
same,normalized growth,"S. cerevisiae deletion strains, locus YNL183C, strain NPR1, stronger effect = lower value",0.869
same,normalized growth,"S. cerevisiae deletion strains, locus YNL209W, strain ssb2, stronger effect = lower value",0.902 (active)
same,normalized growth,"S. cerevisiae deletion strains, locus YNL233W, strain BNI4, stronger effect = lower value",0.326 (active)
same,normalized growth,"S. cerevisiae deletion strains, locus YNL248C, strain rpa49, stronger effect = lower value",0.865 (active)
same,normalized growth,"S. cerevisiae deletion strains, locus YNL250W, strain rad50, stronger effect = lower value",0.871 (active)
same,normalized growth,"S. cerevisiae deletion strains, locus YNL271C, strain bni1, stronger effect = lower value",0.696 (active)
same,normalized growth,"S. cerevisiae deletion strains, locus YNL298W, strain CLA4, stronger effect = lower value",0.778 (active)
same,normalized growth,"S. cerevisiae deletion strains, locus YNL307C, strain MCK1, stronger effect = lower value",0.0873 (active)
same,normalized growth,"S. cerevisiae deletion strains, locus YNL322C, strain KRE1 (second series), stronger effect = lower value",0.978
same,normalized growth,"S. cerevisiae deletion strains, locus YNL322C, strain KRE1, stronger effect = lower value",0.705 (active)
same,normalized growth,"S. cerevisiae deletion strains, locus YNR049C, strain mso1, stronger effect = lower value",0.942
same,normalized growth,"S. cerevisiae deletion strains, locus YNR052C, strain pop2, stronger effect = lower value",0.797 (active)
same,normalized growth,"S. cerevisiae deletion strains, locus YOL006C, strain TOP1, stronger effect = lower value",0.135 (active)
same,normalized growth,"S. cerevisiae deletion strains, locus YOL012C, strain htz1",0.5
same,normalized growth,"S. cerevisiae deletion strains, locus YOL147C, strain pex11, stronger effect = lower value",0.243 (active)
same,normalized growth,"S. cerevisiae deletion strains, locus YOR001W, strain rrp6, stronger effect = lower value",0.904
same,normalized growth,"S. cerevisiae deletion strains, locus YOR061W, strain CKA2, stronger effect = lower value",0.794 (active)
same,normalized growth,"S. cerevisiae deletion strains, locus YOR069W, strain VPS5, stronger effect = lower value",0.798 (active)
same,normalized growth,"S. cerevisiae deletion strains, locus YOR070C, strain gyp1, stronger effect = lower value",0.891 (active)
same,normalized growth,"S. cerevisiae deletion strains, locus YOR080W, strain dia2, stronger effect = lower value",0.951
same,normalized growth,"S. cerevisiae deletion strains, locus YOR083W, strain WHI5, stronger effect = lower value",0.855 (active)
same,normalized growth,"S. cerevisiae deletion strains, locus YOR106W, strain vam3, stronger effect = lower value",0.861 (active)
same,normalized growth,"S. cerevisiae deletion strains, locus YOR136W, strain idh2, stronger effect = lower value",0.719 (active)
same,normalized growth,"S. cerevisiae deletion strains, locus YOR144C, strain elg1, stronger effect = lower value",0.485 (active)
same,normalized growth,"S. cerevisiae deletion strains, locus YOR184W, strain ser1, stronger effect = lower value",0.187 (active)
same,normalized growth,"S. cerevisiae deletion strains, locus YOR231W, strain MKK1, stronger effect = lower value",0.877
same,normalized growth,"S. cerevisiae deletion strains, locus YOR265W, strain rbl2, stronger effect = lower value",0.929
same,normalized growth,"S. cerevisiae deletion strains, locus YOR270C, strain vph1, stronger effect = lower value",0.446 (active)
same,normalized growth,"S. cerevisiae deletion strains, locus YOR290C, strain snf2, stronger effect = lower value",0.87
same,normalized growth,"S. cerevisiae deletion strains, locus YOR316C, strain cot1, stronger effect = lower value",0.567 (active)
same,normalized growth,"S. cerevisiae deletion strains, locus YPL051W, strain arl3, stronger effect = lower value",0.878 (active)
same,normalized growth,"S. cerevisiae deletion strains, locus YPL078C, strain atp4, stronger effect = lower value",0.729 (active)
same,normalized growth,"S. cerevisiae deletion strains, locus YPL106C, strain sse1, stronger effect = lower value",1.01
same,normalized growth,"S. cerevisiae deletion strains, locus YPL240C, strain hsp82, stronger effect = lower value",0.945
same,normalized growth,"S. cerevisiae deletion strains, locus YPL256C, strain CLN2, stronger effect = lower value",0.864
same,normalized growth,"S. cerevisiae deletion strains, locus YPR119W, strain clb2, stronger effect = lower value",0.625 (active)
same,normalized growth,"S. cerevisiae deletion strains, locus YPR141C, strain kar3, stronger effect = lower value",0.825 (active)
same,normalized growth,"S. cerevisiae deletion strains, locus YPR163C, strain tif3, stronger effect = lower value",0.142 (active)
same,normalized growth,"S. cerevisiae deletion strains, locus YPR167C, strain met16, stronger effect = lower value",0.627 (active)
same,normalized growth,"S. cerevisiae deletion strains, strain wtn01, stronger effect = lower value",0.444 (active)
same,normalized growth,"S. cerevisiae strains, strain wild type, stronger effect = lower value",0.559 (active)

# Source: PubChem BioAssay AID1159580 (chemical genetic matrix, 2015)
